Test results from PubChem BioAssay.

These molecules were tested on glycogen synthase kinase-3 (GSK3A per assay name; protocol says GSK3B) (assay: GSK3 binders on small-molecule microarrays, primary screen, biochemical, small-molecule microarray, 635 nm fluorescence, GSK3A (AID 1103; further: the record names both GSK3A and GSK3B)). Settings: small-molecule microarray binding, fluorescence 635 nm; higher = more signal.

| SMILES | composite z-score |
| --- | --- |
| C=CCNC(=O)[C@H]1[C@@H]2C(=O)O[C@@H](c3ccccc3)[C@@H](c3ccccc3)N2[C@@H](c2ccc(O)cc2)[C@]12C(=O)N(C(=O)OCCOC)c1ccc(C#Cc3ccc(OC)cc3)cc12 | 1.08 |
| O=C1OC[C@@H](c2ccccc2)n2cc(/C=C/c3ccccc3)cc21 | -0.678 |
| COc1c(C)cc(-c2nc(-c3ccccc3)c3c(c2C)CO[Si]3(C(C)C)C(C)C)cc1C | 0.324 |
| C=C(CCCC)/C(=C/C[C@@H](OC(C)=O)c1cccc(OCCO)c1)c1cc(C(=O)OC)ccc1OC | -0.657 |
| CC1CC/C=C\[C@H]2OC34C=CCN(C(C)C)C(=O)[C@H]3N(C(C)CO)C(=O)[C@@H]4C2C(=O)O1 (stereo partly drawn) | -0.297 |
| CCCCC(=C=CC[C@@H](O)c1ccc(OCCO)cc1)CCO | -0.246 |
| COc1ccc(C(=O)Nc2ccc(CN3C(=O)[C@]4(O[C@H](CC(=O)N(CCO)Cc5ccccc5)[C@@H]([Si](C)(C)c5ccc(OC)cc5)[C@@H]4C)c4ccccc43)cc2)cc1 | 0.956 |
| COC(=O)[C@@]1(Cc2ccc(F)cc2)[C@H]2c3cc(C(=O)N(C)C)n(Cc4ccc(C(F)(F)F)nc4)c3C[C@H]2CN1C(=O)c1ccccc1 | 1.36 |
| O=C(NCCN1CCOCC1)[C@@H]1c2ccccc2C(=O)N(CC23CC4CC(CC(C4)C2)C3)[C@H]1c1ccc(CO)cc1 | 1.32 |
| CO[C@H]1O[C@H](CO)[C@@H](OC(=O)Nc2cccc(F)c2)[C@H](OC(=O)Nc2ccc3c(c2)OCO3)[C@@H]1OC(=O)Nc1ccc2c(c1)OCO2 | 1.2 |
| CN(C)CCCCCCNC(=O)[C@@H]1C[C@@H]2C(=O)N[C@@H](CCCC[N+](C)(C)C)C(=O)N2[C@@H]1c1cccc(OCCO)c1 | 0.218 |
| CN(C)C(=O)[C@]1(CCS(=O)(=O)c2ccccc2)N=C(c2ccc(OCCCO)cc2)O[C@@H]1c1ccccc1CN=[N+]=[N-] | 1.24 |
| CN1C(=O)C2C=CC(C(O)c3ccc([N+](=O)[O-])cc3)N(Nc3ccccc3)C2C1=O (stereo not drawn) | 0.895 |
| CCOC(=O)C[C@H]1[C@H](OC(=O)c2ccccc2-c2ccccc2)[C@@H](NC(=O)CC(C)C)c2cc(OCCCO)ccc2N1C(=O)c1ccccc1 | 0.211 |
| O=C1C2C=CC(C(O)C3CC=CCC3)N(Nc3ccc([N+](=O)[O-])cc3)C2C(=O)N1c1ccccc1 (stereo not drawn) | 1.1 |
| COc1cccc(C)c1NC(=O)O[C@H]1[C@H](OC(=O)Nc2ccc3c(c2)OCO3)[C@H](OC(=O)Nc2ccc3c(c2)OCO3)[C@@H](OC)O[C@@H]1CO | 1.34 |
| CC(C)(C)OC(=O)CC[C@]1(C(N)=O)N=C(c2ccc(OCCCO)cc2)O[C@H]1c1ccccc1N=[N+]=[N-] | -0.0657 |
| C=CCN1C(=O)[C@]2(O[C@H](CCO)[C@@H]([Si](C)(C)c3ccc(OC)cc3)[C@@H]2C)c2cc(N3C(=O)c4ccccc4Oc4ccccc43)ccc21 | 0.209 |
| C=C(/C=C\CNS(=O)(=O)c1ccc(C)cc1)[C@H](O)[C@H]1CCCN1S(=O)(=O)c1ccccc1[N+](=O)[O-] | 0.215 |
| COC(=O)[C@@]1(Cc2ccc(F)cc2)[C@H]2c3cc(C(=O)N4CCCC4)n(C[C@H](O)CO)c3C[C@H]2CN1C(=O)c1ccccc1 | 0.094 |
| O=C1O[C@H](c2ccccc2)[C@H](c2ccccc2)N2[C@H]1[C@@H](C(=O)O)[C@]1(C(=O)Nc3ccccc31)[C@H]2c1ccc(OCCO)cc1 | -0.0583 |
| COc1ccc(CCNC(=O)[C@@H]2c3ccccc3C(=O)N(C(C)C)[C@H]2c2ccc(CO)cc2)cc1 | -0.848 |
| O=C1O[C@@H](c2ccccc2)[C@@H](c2ccccc2)N2[C@@H](c3ccc(OCCO)cc3)[C@]3(C(=O)Nc4ccc(C#CC5=CCCCC5)cc43)[C@@H](C(=O)Nc3nc4ccccc4s3)[C@H]12 | 0.489 |
| C=C(COC)C(=O)CC[C@@H](OC(=O)c1ccccc1-c1ccccc1C(=O)O)c1ccccc1OCCO | 0.293 |
| CCOC(=O)C[C@H]1[C@H](OC(=O)Cc2ccc3c(c2)OCO3)[C@@H](NC(=O)CC(C)C)c2cc(OCCCO)ccc2N1C(=O)c1ccc2ccccc2n1 | 0.614 |
| COC(=O)Cn1c(C(=O)N(C)C)cc2c1C[C@H]1CN(C(=O)c3ccccc3)[C@@](Cc3ccccc3)(C(=O)OC)[C@@H]21 | -1.25 |
| C[C@@]1([C@@H](NS(=O)(=O)c2cccc3cccnc23)c2ccc(-c3ccccc3)cc2)C[C@H]1C1CCCCC1 | -0.472 |
| COCCOC(=O)N1C(=O)[C@@]2(c3cc(C#CCC(C(=O)OC)C(=O)OC)ccc31)[C@H](C(N)=O)[C@H]1C(=O)O[C@H](c3ccccc3)[C@H](c3ccccc3)N1[C@@H]2c1ccccc1OCCO | 1.31 |
